In test [1] the target is Aryl hydrocarbon receptor (Homo sapiens) (UniProt P35869). Description: qHTS assay to identify small molecule that activate the aryl hydrocarbon receptor (AhR) signaling pathway (AID 743085). Further: nearly all actives have a fitted effect of over 15% in size. Further: potency means the concentration at half of the fitted maximal effect.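 On activation: HG2L7.5c1 human HepG2 liver cells with stably integrated DRE-driven firefly reporter; series mostly up to about 70 µM.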 A digest of the protocol: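 Cell line HG2L7.5c1 (human hepatoma, 20× DRE-luc). Plated, 5 h 37C, compound/DMSO added, 24 h 37C. CellTiter-Fluor 30 min 37C → fluorescence; then ONE-Glo 30 min RT → luminescence.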
Chain of Aryl hydrocarbon receptor (Homo sapiens) (P35869 whole entry, looked up): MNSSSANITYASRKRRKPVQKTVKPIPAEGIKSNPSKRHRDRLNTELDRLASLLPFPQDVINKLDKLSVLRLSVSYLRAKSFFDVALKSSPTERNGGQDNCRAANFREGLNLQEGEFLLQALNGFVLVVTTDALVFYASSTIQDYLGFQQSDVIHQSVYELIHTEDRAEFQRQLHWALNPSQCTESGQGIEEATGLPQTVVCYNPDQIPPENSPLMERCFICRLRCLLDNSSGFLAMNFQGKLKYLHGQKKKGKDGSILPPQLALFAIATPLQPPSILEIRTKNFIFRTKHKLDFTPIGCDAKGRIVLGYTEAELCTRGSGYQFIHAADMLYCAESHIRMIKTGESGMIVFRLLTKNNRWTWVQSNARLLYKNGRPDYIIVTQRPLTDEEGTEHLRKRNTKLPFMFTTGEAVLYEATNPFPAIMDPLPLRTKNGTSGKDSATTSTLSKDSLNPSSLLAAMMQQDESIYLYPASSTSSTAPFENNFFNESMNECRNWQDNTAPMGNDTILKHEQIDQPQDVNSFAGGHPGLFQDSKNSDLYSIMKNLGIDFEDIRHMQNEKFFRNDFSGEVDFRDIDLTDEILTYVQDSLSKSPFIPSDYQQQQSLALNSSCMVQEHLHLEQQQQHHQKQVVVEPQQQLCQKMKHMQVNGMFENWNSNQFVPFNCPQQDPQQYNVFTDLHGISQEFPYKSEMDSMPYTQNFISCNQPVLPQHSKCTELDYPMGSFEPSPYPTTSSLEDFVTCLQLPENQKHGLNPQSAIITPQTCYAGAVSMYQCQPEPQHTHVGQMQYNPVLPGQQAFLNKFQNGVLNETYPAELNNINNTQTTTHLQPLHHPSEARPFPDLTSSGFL
(Quantitative high-throughput screening tests each substance at several concentrations.)

The nature of test [2]: A CellTox Green Cytotoxicity Assay to monitor cytotoxicity in HEK293 cells - 0 hour (AID 1224869). Further: nearly all actives have a fitted effect of over 50% in size. In a few lines: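 Fluorescence from a DNA-binding dye excluded by viable cells was measured repeatedly in the same HEK293 wells (600 cells/well) during continuous compound exposure at 37 C. Each assay gives one read point: 0, 8, 16, 24, 32 or 40 h.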
Test [3] is described as follows: A CellTox Green Cytotoxicity Assay to monitor cytotoxicity in HepG2 cells - 0 hour (AID 1224882). Further: nearly all actives have a fitted effect of over 35% in size. A digest of the protocol:
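Real-time cytotoxicity: fluorescence of a cell-impermeant cyanine dye binding DNA of dead HepG2 cells, measured repeatedly (0–40 h) during compound exposure at 37 C. Cells seeded 600/well with reagent, dosed after 5 h.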

The nature of test [4]: qHTS assay to identify small molecule antagonists of the estrogen receptor alpha (ER-alpha) signaling pathway using the BG1 cell line in the presence of 0.1 nM 17-beta-estradiol - cell viability counter screen (AID 1259241). Further: nearly all actives have a fitted effect of over 40% in size. A digest of the protocol:
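VM7Luc4E2, 4,000 cells/well, phenol red-free medium + 10% charcoal-stripped FBS; 24 hr plating; cpd + 0.1 nM E2 final, 22 hr 37C/5% CO2; CellTiter-Fluor 30 min, fluorescence.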

Test [5] can be described thus: qHTS assay to identify small molecule HDAC inhibitors (AID 1259364). Further: top concentration of the series differs between compounds; nearly all actives have a fitted effect of over 45% in size. A digest of the protocol:
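Luminescence read after 30 min room-temperature HDAC-Glo incubation measures cellular class I/II HDAC activity. Compounds were applied for 2 hr at 37 C to HCT-116 wild-type cells seeded the day before.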

Test [6] is described as follows: Caspase-3/7 induction in HepG2 cells by small molecules, qHTS assay (AID 1346978). Further: nearly all actives have a fitted effect of over 15% in size. In a few lines:
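Wild-type HepG2 cells, 2,000/well, settled 5 hr at 37 C and 5% CO2, then compound-treated for 17 hr; caspase-3/7 activity read by luminescent Caspase-Glo 3/7 after 30 min at room temperature.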

The nature of test [7]: Caspase-3/7 induction in CHO-K1 cells by small molecules, qHTS assay (AID 1346980). Further: nearly all actives have a fitted effect of over 15% in size. In a few lines:
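Wild-type CHO-K1 cells exposed to compounds for 17hr at 37 C, 5% CO2. Caspase-3/7 activity then measured by Caspase-Glo 3/7 luminescence after 30min at room temperature.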

Test [8] has as its target Acetylcholinesterase (Homo sapiens) (UniProt P22303). The test can be described thus: Acetylcholinesterase (AChE) small molecule antagonists: colormetric cell-based qHTS assay (AID 1347395; calls by dose curve; further: nearly all actives have a fitted effect of over 30% in size). In a few lines:
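Colorimetric read-out: DTNB detects thiocholine released when cellular AChE in SH-SY5Y cells hydrolyses acetylthiocholine. Cells attached overnight, received compound for 30 min at 37 C, then substrate mix for 90 min at 37 C.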

Test [9] shares this target. The test can be described thus: Acetylcholinesterase (AChE) small molecule antagonists: enzyme-based qHTS assay (AID 1347397; calls by dose curve; further: nearly all actives have a fitted effect of over 55% in size). To be noted: Potency: AChE enzyme activity inhibition; outcome: AChE enzyme activity inhibition. A digest of the protocol: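 In this quantitative HTS, compounds from the Tox21 10K collection were preincubated 30 min at ambient temperature with recombinant human AChE dispensed at 50 mU/mL. Hydrolysis of acetylthiocholine was then followed for 10 min by DTNB colour development.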

Test [10] shares this target. The test can be described thus: Acetylcholinesterase (AChE) small molecule antagonists: fluorescence cell-based qHTS assay (AID 1347398; calls by dose curve; further: nearly all actives have a fitted effect of over 50% in size). The note with it: Potency: AChE activity; outcome: AChE activity. In a few lines:
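Cells (SH-SY5Y) attached overnight, were dosed with compound or DMSO vehicle for 30 min at 37 C, and then incubated 40 min at room temperature with acetylthiocholine and Thiolite Green; green fluorescence indexed AChE activity.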

For test [11] the target is unchanged. The test can be described thus: Acetylcholinesterase (AChE) small molecule antagonists: enzyme-based qHTS assay with human liver microsomes (AID 1347399; calls by dose curve; further: nearly all actives have a fitted effect of over 60% in size). The note with it: Potency: qHTS inhibition; outcome: qHTS inhibition. A digest of the protocol: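 Recombinant human AChE (50 mU/mL in the enzyme mix) and human liver microsomes (0.25 mg/mL final) were preincubated with compound and NADPH (0.25 mg/mL final) for 30 min at 37 C. Acetylthiocholine/DTNB was then added; thiocholine was read colorimetrically after 10 min at room temperature.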

In test [12] the target is Cytochrome P450 1A2 (Homo sapiens) (UniProt P05177). Description: Cytochrome P450 Family 1 Subfamily A Member 2 (CYP1A2) small molecule antagonists: luciferase reporter qHTS assay (AID 1671199). Further: nearly all actives have a fitted effect of over 50% in size. Further: potency means the concentration at half of the fitted maximal effect. In a few lines:
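Luminescence from luciferin formed by CYP1A2 from a proluciferin substrate, read 20 min after detection reagent. Compound was pre-incubated 10 min with enzyme-substrate, and reaction started with NADPH regeneration solution for 1 h at room temperature; furafylline control.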
A general note: A reporter such as luciferase makes a cellular process visible.

Another test addresses Aromatase (Homo sapiens) (UniProt P11511). The test can be described thus: qHTS assay to identify aromatase inhibitors (AID 743083). Further: nearly all actives have a fitted effect of over 55% in size. Further: potency means the concentration at half of the fitted maximal effect.
A short description of test [13]: qHTS assay to identify small molecule agonists of H2AX (AID 1224845; active means well fitted activation curve with a large enough effect in the signal ratio in the repeat runs, not every such curve was filed as active; the % refers to the signal ratio; further: potency means the concentration at half of the fitted maximal effect). A digest of the protocol: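 Wild-type CHO-K1 cells, plated overnight, exposed 3hr at 37C to 15 concentrations (0.76% DMSO final). Lysed, then HTRF anti-pH2AX (S139) cryptate and anti-H2AX-d2 antibodies, 24 hr room temperature; 665/620 nm emission read.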
Test [14] is described as follows: qHTS assay to identify small molecule agonists of the estrogen related receptor (ERR) signaling pathway (AID 1224820). In a few lines: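 After 6 h plating (2,000 cells/well) and 18 h compound treatment at 37 C, ERR cells were lysed with One-Glo and luminescence read after 30 min at room temperature.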
Test [15] has as its system estrogen-related receptor alpha (ERRalpha) with PGC-1alpha coactivator, human. The test can be described thus: qHTS assay to identify small molecule antagonists of the estrogen related receptor signaling pathway with the pleiotropic PPARgamma coactivator (PGC) (AID 1224821; calls by dose curve; further: potency means the concentration at half of the fitted maximal effect; nearly all actives have a fitted effect of over 50% in size). A digest of the protocol:
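Luminescence from One-Glo luciferase reagent (30 min, room temperature) measured after 18 h compound treatment at 37 °C. Cells carry the PGC/ERR reporter and were seeded 6 h prior to dosing.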

Test [16] in a line: qHTS assay to identify small molecule antagonists of the estrogen related receptor signaling pathway with the pleiotropic PPARgamma coactivator (PGC) cell viability counter screen (AID 1224822; further: series mostly up to about 46 µM). A digest of the protocol:
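Viability counter-screen read by fluorescence intensity after 30 min with CellTiter-Fluor at 37 C; PGC/ERR reporter cells were exposed to compounds for 17.5 h at 37 C following a 6 h preincubation.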

A short description of test [17]: qHTS assay to identify small molecule agonists of the estrogen related receptor signaling pathway with the pleiotropic PPARgamma coactivator (PGC) (AID 1224823). A digest of the protocol:
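Luminescence from One-Glo reagent (30 min, room temperature) was read after 18 h compound treatment at 37 C of PGC/ERR cells plated 6 h beforehand; compounds delivered in DMSO by pin tool.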

SMILES strings stand for the structures. Several values for one entry are separate records, joined by “and”; a condition that tells them apart may be missing. Equal values may be shown once. Inconclusive results are not listed. Activity calls are given as the source filed them. Unless noted, the call rests on the fitted dose curve; in most records, active means well fitted curve in the direction sought with a large enough effect in the repeat runs; inconclusive means weak or mixed curves; inactive means no such curve, though single readings can be large; an effect the other way counts as inactive or inconclusive.

The values below come from PubChem BioAssay (Tox21).

Chain of Aromatase (Homo sapiens) (P11511 whole entry, looked up): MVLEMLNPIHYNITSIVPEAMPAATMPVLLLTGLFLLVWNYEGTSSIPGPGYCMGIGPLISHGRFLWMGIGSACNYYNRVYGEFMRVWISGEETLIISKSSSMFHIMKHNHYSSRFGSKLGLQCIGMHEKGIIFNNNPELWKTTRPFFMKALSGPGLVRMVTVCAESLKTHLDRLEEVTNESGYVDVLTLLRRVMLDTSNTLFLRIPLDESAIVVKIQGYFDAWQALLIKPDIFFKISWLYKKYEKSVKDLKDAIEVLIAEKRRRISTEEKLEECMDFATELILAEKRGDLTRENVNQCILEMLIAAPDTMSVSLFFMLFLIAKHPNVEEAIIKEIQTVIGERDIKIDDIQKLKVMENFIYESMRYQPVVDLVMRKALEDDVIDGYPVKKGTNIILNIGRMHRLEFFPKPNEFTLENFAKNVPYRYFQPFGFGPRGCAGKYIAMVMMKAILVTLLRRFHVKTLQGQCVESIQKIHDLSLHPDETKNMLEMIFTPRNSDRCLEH
Chain of Cytochrome P450 1A2 (Homo sapiens) (P05177 whole entry, looked up): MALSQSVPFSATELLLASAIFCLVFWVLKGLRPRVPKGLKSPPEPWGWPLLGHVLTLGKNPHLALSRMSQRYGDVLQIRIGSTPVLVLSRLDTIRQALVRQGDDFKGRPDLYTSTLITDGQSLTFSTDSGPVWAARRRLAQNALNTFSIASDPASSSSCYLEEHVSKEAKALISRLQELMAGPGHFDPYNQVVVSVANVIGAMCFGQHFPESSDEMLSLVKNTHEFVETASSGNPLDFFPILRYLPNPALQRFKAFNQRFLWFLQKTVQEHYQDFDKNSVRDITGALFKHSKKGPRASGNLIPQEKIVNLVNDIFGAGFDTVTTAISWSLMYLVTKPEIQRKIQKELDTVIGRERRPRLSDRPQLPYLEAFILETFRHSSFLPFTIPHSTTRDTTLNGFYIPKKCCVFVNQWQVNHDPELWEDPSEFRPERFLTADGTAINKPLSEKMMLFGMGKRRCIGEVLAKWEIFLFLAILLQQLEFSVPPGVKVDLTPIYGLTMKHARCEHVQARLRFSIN
Chain of Acetylcholinesterase (Homo sapiens) (P22303 whole entry, looked up): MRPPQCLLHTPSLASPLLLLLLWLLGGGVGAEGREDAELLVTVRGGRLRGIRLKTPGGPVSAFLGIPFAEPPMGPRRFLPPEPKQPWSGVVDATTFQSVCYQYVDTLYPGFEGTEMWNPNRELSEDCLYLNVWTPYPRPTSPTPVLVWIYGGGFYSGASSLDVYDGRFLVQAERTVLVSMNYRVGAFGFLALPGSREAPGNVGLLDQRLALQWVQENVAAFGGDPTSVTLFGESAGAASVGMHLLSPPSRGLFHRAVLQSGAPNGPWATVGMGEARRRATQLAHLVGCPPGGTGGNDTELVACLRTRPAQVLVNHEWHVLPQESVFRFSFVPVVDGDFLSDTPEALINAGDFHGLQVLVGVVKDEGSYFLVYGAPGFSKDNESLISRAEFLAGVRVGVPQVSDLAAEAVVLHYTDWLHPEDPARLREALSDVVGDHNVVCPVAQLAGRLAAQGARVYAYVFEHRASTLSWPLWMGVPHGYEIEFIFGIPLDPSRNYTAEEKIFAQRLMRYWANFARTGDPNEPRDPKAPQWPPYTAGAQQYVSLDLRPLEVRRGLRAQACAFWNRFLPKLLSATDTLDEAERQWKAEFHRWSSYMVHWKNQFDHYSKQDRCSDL

`ClC1=C(Cl)[C@]2(Cl)[C@@H]3[C@@H](Cl)[C@H]4O[C@H]4[C@@H]3C1(Cl)C2(Cl)Cl`: the Potency entry in [1], in test [2], in [3], in test [4], in test [6] and in test [8] was “inactive” throughout. Further, the Potency result in test [9], in test [10], in test [11] and in test [12] was “inactive” throughout. The compound was classed as inactive in test [5] and in test [7].

Take `CC(C)(C)c1cc(C(C)(C)C)c(O)c(C(C)(C)C)c1`: the Potency entry (in the test with Aromatase (Homo sapiens); in test [1]; in test [6]; in [8]; in test [9]; in [10]) was “inactive” each time. Also, in [11], the Potency result was “inactive”. Moreover, in [13], the Potency was 101 µM (active).

Turning to `Oc1c(I)cc(I)cc1I`, the Potency result in test [13], in [2], in test [3], in [4], in test [6] and in test [8] was “inactive” in each case. Further, the Potency entry in test [9], in test [10] and in test [11] was “inactive” in each case. The result in [5] and in test [7] was inactive. Besides, the Potency in [12] is 39.9 µM (active).

For the compound `N#Cc1cc([N+](=O)[O-])ccc1N`, the Potency result in test [13], in test [2], in test [3], in test [4], in test [6] and in test [9] was “inactive” in each case. The Potency result in test [10] and in [11] was “inactive” in each case. Besides, the result in [5] and in test [7] was inactive. For the same compound, in test [12], the Potency is 35.6 µM (active).

`CCc1cccc(CC)c1N`: the Potency result (with Aromatase (Homo sapiens); in [1]; in test [13]; in test [8]; in test [9]; in [10]) was “inactive” throughout. In test [11], the Potency result was “inactive”.

Turning to `CCOC(=O)C(O)(c1ccc(Cl)cc1)c1ccc(Cl)cc1`, the Potency is 4.37 µM (active) and 30.6 µM (active) in the test with Aromatase (Homo sapiens); 24.6 µM (active) in [1]; 90.7 µM (active) and 89.8 µM (active) in [13]; 40.3 µM (active) and 71 µM (active) in test [12]. In addition, the Potency result in test [2], in [3], in [4], in test [8], in test [9] and in [10] was “inactive” throughout. For the same compound, the Potency entry in [11] was “inactive”. Besides, in test [5], the outcome was inactive.

Consider `O=S(=O)(C(Cl)(Cl)Cl)C(Cl)(Cl)Cl`, for which the Potency result in test [2], in [3], in [4], in [6], in test [8] and in test [9] was “inactive” each time. Also, the Potency result in [10] and in [11] was “inactive” each time. For the same compound, the compound was called inactive in [5] and in test [7]. Further, in [12], the Potency is 22.4 µM (active).

With `CO/C=C(/C(=O)OC)c1ccccc1Oc1cc(Oc2ccccc2C#N)ncn1`, the values for the Potency (with Aromatase (Homo sapiens); in test [15]; in test [12]) were 41.1 µM (active), 8.31 µM (active) and 41.4 µM (active), respectively. For the same compound, the Potency result in test [14], in test [16], in [17], in test [2], in test [3] and in test [6] was “inactive” throughout. In addition, the Potency entry in [8], in test [9], in [10] and in test [11] was “inactive” throughout. The call in test [5] and in test [7] was inactive.

As to `Cc1cc(C)c(C(=O)P(=O)(c2ccccc2)c2ccccc2)c(C)c1`, the Potency result in [2], in test [3], in test [4], in test [6], in [8] and in test [9] was “inactive” throughout. The Potency entry in [10], in test [11] and in [12] was “inactive” in each case. The compound was classed as inactive in test [5] and in [7].
